Our source for the EC50 values is PubChem BioAssay AID588592 (Sanford-Burnham Center for Chemical Genomics, 2011).

Some of the results follow. Values without a mark were called inactive. How the calls were made is not given here.

A short description of the assay: fluorescence interference of Apaf-1 activator hits, dose response, artefact control for Apaf-1 activator project (AID 588592). The following applies: fluorescence interference counterscreen, Apaf-1 activator assay.
By EC50 is commonly meant the concentration at which the effect is half-maximal. Turning to `C=CC1=C(C(=O)O)N2C(=O)[C@@H](NC(=O)/C(=N/OCC(=O)O)c3csc(N)n3)[C@H]2SC1`, the EC50 is over 100 µM.

For `CCN(CC)CCOc1ccc2c(c1)C(=NNC(=O)c1ccccn1)c1cc(OCCN(CC)CC)ccc1-2`, the EC50 is over 100 µM.

Turning to `C=CC1=C(C(=O)O)N2C(=O)[C@@H](NC(=O)/C(=N\OCC(=O)O)c3csc(N)n3)[C@H]2SC1`, the EC50 was over 100 µM.

With `C=C(C)C(=O)Nc1cccc(C2=NOC3(C2)C[C@H](C(N)=O)N(C(=O)C(c2ccccc2)c2ccccc2)C3)c1` (some centres undefined), the EC50 was over 100 µM.
